Consider 12 compounds from PubChem BioAssay (EPA / NIEHS).

Inconclusive results are not listed. Activity calls are given as the source filed them. The calls were made as follows, unless noted: active = hit-call score of the fitted dose curve at least 0.9, where 1 is the maximum; inactive = score below 0.9.

By AC50 is commonly meant the midpoint of the concentration-response curve, whichever way the signal moves.

Experiment [1] concerns the target human RAR-related Orphan Receptor beta (RORb), RORB (gene 6096) (UniProt Q92753). Description: ATG_RORb_TRANS: Attagene TRANS-FACTORIAL HepG2 Assay for human RAR-related Orphan Receptor beta (RORb) (AID 2283010; active = hit-call score of the fitted dose curve at least 0.9, where 1 is the maximum). In short, it runs like this: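 In this TRANS-format test, human HepG2 cells express chimeric NR-Gal4 fusion proteins driving GAL4-UAS reporters. After 24 h dosing, reporter transcripts are measured by fluorescent RT-PCR/capillary electrophoresis, with DMSO as negative control.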

Read-out in experiment [2]: E-selectin (Homo sapiens) (UniProt P16581)
Description: BSK_3C_Eselectin: BioMAP Diversity Plus: 3C Assay for Eselectin Biomarker Activity (AID 2283015).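 As to outcome: cell surface E-selectin protein quantified by ELISA 24 h after dosing.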 Conditions: primary human endothelial cells (HUVEC); actives raise or lower the signal. In short, it runs like this:
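ELISA read-out of E-selectin on endothelial monolayers after 24 h chemical treatment. Human umbilical vein primary cells served as the system, with DMSO defining baseline activity for bidirectional fitting.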

Read-out in experiment [3]: Interleukin-1 alpha (IL1a), IL1A (gene 3552)
Kind of experiment: BSK_BE3C_IL1a: BioMAP Diversity Plus: BE3C Assay for Interleukin-1 alpha (IL1a) Biomarker Activity (AID 2283016). Conditions: primary human bronchial epithelial cells; actives raise or lower the signal. The gist of the method:
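Cultures of primary human bronchial epithelial cells receive test chemical. After 24 h, IL-1a is quantified by ELISA, while parallel wells are fixed in TCA and SRB-stained for total protein. Changes in either direction are fitted relative to DMSO.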

Read-out in experiment [4]: Monocyte Chemoattractant Protein-1 (MCP1), CCL2 (gene 6347)
Kind of experiment: BSK_4H_MCP1: BioMAP Diversity Plus: 4H Assay for Monocyte Chemoattractant Protein-1 (MCP1) Biomarker Activity (AID 2283018). Conditions: primary human endothelial cells (HUVEC); actives raise or lower the signal. The gist of the method: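 Readout: MCP-1 ELISA on compound-treated HUVEC, sampled 24 h post-dosing. Baseline and negative control DMSO; bidirectional fit. Overt toxicity checked alongside by sulforhodamine B protein staining at time of biomarker measurement.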

Read-out in experiment [5]: Human Leukocyte Antigen - DR isotype (HLADR), HLA-DRA (gene 3122)
Kind of experiment: BSK_3C_HLADR: BioMAP Diversity Plus: 3C Assay for Human Leukocyte Antigen - DR isotype (HLADR) Biomarker Activity (AID 2283019). Conditions: primary human endothelial cells (HUVEC); actives raise or lower the signal. In short, it runs like this: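 ELISA readout of surface HLA-DR on human umbilical vein endothelium, taken 24 h after chemical treatment. Gain- and loss-of-signal were both fitted relative to DMSO.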

Read-out in experiment [6]: Interleukin-8 (IL8), CXCL8 (gene 3576)
Kind of experiment: BSK_3C_IL8: BioMAP Diversity Plus: 3C Assay for Interleukin-8 (IL8) Biomarker Activity (AID 2283020). The following applies: primary human endothelial cells (HUVEC); actives raise or lower the signal. In short, it runs like this: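 Human vascular endothelial cells (umbilical vein) in the 3C system; IL-8 level detected by ELISA at 24 h post-dose, with DMSO as baseline.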

Read-out in experiment [7]: Monokine induced gamma interferon (MIG), CXCL9 (gene 4283)
Kind of experiment: BSK_3C_MIG: BioMAP Diversity Plus: 3C Assay for Monokine induced gamma interferon (MIG) Biomarker Activity (AID 2283021). The following applies: primary human endothelial cells (HUVEC); actives raise or lower the signal. In short, it runs like this: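 After 24 h of treatment, human umbilical vein endothelial cultures (3C system) had their MIG biomarker level determined by ELISA, with DMSO serving as negative control.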

Experiment [8] can be described thus: BSK_3C_SRB: Viability Assessment in the BioMAP Diversity Plus: 3C Assay (AID 2283023).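 Also: fitted both ways against DMSO so a hit may be signal rise or drop.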 Conditions: primary human endothelial cells (HUVEC). The gist of the method:
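Absorbance at 560 nm of sulforhodamine B-stained (0.1%) total protein served as a cytotoxicity readout in human umbilical vein endothelial cells, 24 h after chemical treatment. Signal was fitted bidirectionally relative to DMSO.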

Read-out in experiment [9]: Matrix Metallopeptidase 1 (MMP1), MMP1 (gene 4312)
Description: BSK_BE3C_MMP1: BioMAP Diversity Plus: BE3C Assay for Matrix Metallopeptidase 1 (MMP1) Biomarker Activity (AID 2283024). Conditions: primary human bronchial epithelial cells; actives raise or lower the signal. In short, it runs like this:
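Dose cells, wait 24 h, run MMP1 ELISA; cells are human bronchial epithelial primaries. Both increases and decreases relative to DMSO counted.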

A short description of experiment [10]: BSK_3C_Vis: BioMAP Diversity Plus: 3C Assay for Morphology Visualization (AID 2283025).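 Also: fitted both ways so gain or loss versus DMSO counts.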 Conditions: primary human endothelial cells (HUVEC). The gist of the method: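 Endothelial cells from human umbilical vein were treated with test chemicals for 24 h and inspected by light microscopy for changes in cell conformation.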
Read-out in experiment [11]: Pselectin, SELP (gene 6403)
Kind of experiment: BSK_4H_Pselectin: BioMAP Diversity Plus: 4H Assay for Pselectin Biomarker Activity (AID 2283026). Conditions: primary human endothelial cells (HUVEC); actives raise or lower the signal. In short, it runs like this: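 Human vascular endothelium from umbilical vein; P-selectin measured by ELISA at 24 h post-dose, with cytotoxicity checked by sulforhodamine B total-protein staining in parallel cultures (0.1% SRB after 10% TCA fixation, read at 560 nm).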

Experiment [12] can be described thus: BSK_4H_SRB: Viability Assessment in the BioMAP Diversity Plus: 4H Assay (AID 2283027).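 Also: cells exposed to compound for 24 h before staining.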 Conditions: primary human endothelial cells (HUVEC). In short, it runs like this:
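Human umbilical vein endothelial cells, 24 h after chemical dosing; total protein measured by 0.1% sulforhodamine B staining after 10% TCA fixation, read at 560 nm. Bidirectional fitting against DMSO.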

A short description of experiment [13]: BSK_BE3C_SRB: Viability Assessment in the BioMAP Diversity Plus: BE3C Assay (AID 2283028). Conditions: primary human bronchial epithelial cells. In short, it runs like this: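 Cells (human bronchial epithelial, primary) are treated with chemicals, and after 24 h the parallel cultures are fixed in 10% TCA. These are then stained with 0.1% SRB and read at 560 nm. Gain or loss of signal is fitted relative to DMSO.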

Read-out in experiment [14]: Thrombomodulin, THBD (gene 7056)
Description: BSK_3C_Thrombomodulin: BioMAP Diversity Plus: 3C Assay for Thrombomodulin Biomarker Activity (AID 2283029). The following applies: primary human endothelial cells (HUVEC); actives raise or lower the signal. The gist of the method:
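Thrombomodulin ELISA, human primary HUVEC, 24 h post-dose; data fitted in both directions relative to DMSO.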

Experiment [15] has as its target Retinoic acid receptor RXR-alpha (Homo sapiens) (UniProt P19793). Kind of experiment: ATG_RXRa_TRANS: Attagene TRANS-FACTORIAL HepG2 Assay for human Retinoid X Receptor alpha (RXRa) (AID 2283012; active = hit-call score of the fitted dose curve at least 0.9, where 1 is the maximum). In short, it runs like this: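 Cells (HepG2) carried transiently transfected GAL4-responsive reporter units. Following a 24 h chemical incubation, reporter mRNA induction was read via RT-PCR fragment analysis; DMSO served as negative control and baseline.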

Experiment [16] concerns the target human Vitamin D Receptor (VDR), VDR (gene 7421) (UniProt P11473). Description: ATG_VDR_TRANS: Attagene TRANS-FACTORIAL HepG2 Assay for human Vitamin D Receptor (VDR) (AID 2283022; active = hit-call score of the fitted dose curve at least 0.9, where 1 is the maximum). The gist of the method:
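Steps: transfect HepG2 with GAL4-UAS-driven reporter constructs; dose compounds 24 h; isolate RNA, reverse-transcribe, PCR-amplify with 6-FAM-labelled primer extension and HpaI digestion; quantify fragments by capillary electrophoresis relative to DMSO.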

Read-out in experiment [17]: Monocyte Chemoattractant Protein-1 (MCP1), CCL2 (gene 6347)
Kind of experiment: BSK_3C_MCP1: BioMAP Diversity Plus: 3C Assay for Monocyte Chemoattractant Protein-1 (MCP1) Biomarker Activity (AID 2283017). Conditions: primary human endothelial cells (HUVEC); actives raise or lower the signal. The gist of the method:
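ELISA read-out of MCP-1 from human umbilical vein endothelial cell cultures harvested 24 h post-dosing. Gain or loss of signal was fitted relative to DMSO.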

Experiment [18] has as its target human Thyroid Receptor alpha (THRa1), THRA (gene 7067) (UniProt P10827). Description: ATG_THRa1_TRANS: Attagene TRANS-FACTORIAL HepG2 Assay for human Thyroid Receptor alpha (THRa1) (AID 2283014; active = hit-call score of the fitted dose curve at least 0.9, where 1 is the maximum). In short, it runs like this:
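Reporter transcript induction, read by capillary electrophoresis of 6-FAM-labelled RT-PCR products, reflects activity of a transfected THRa1-Gal4 fusion in HepG2 liver cells. Cells were dosed for 24 h; activity was fitted in the positive direction against DMSO.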

Experiment [19] concerns the target human Retinoid X Receptor beta (RXRb), RXRB (gene 6257) (UniProt P28702). Kind of experiment: ATG_RXRb_TRANS: Attagene TRANS-FACTORIAL HepG2 Assay for human Retinoid X Receptor beta (RXRb) (AID 2283013; active = hit-call score of the fitted dose curve at least 0.9, where 1 is the maximum). The gist of the method:
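Multiplexed TRANS reporter assay in HepG2; 24 h dosing; reporter mRNA by RT-PCR/CE fluorescence; gain-of-signal relative to DMSO.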

Chain of human RAR-related Orphan Receptor beta (RORb), RORB (gene 6096) (Q92753 whole entry, looked up, the tested form may be a part): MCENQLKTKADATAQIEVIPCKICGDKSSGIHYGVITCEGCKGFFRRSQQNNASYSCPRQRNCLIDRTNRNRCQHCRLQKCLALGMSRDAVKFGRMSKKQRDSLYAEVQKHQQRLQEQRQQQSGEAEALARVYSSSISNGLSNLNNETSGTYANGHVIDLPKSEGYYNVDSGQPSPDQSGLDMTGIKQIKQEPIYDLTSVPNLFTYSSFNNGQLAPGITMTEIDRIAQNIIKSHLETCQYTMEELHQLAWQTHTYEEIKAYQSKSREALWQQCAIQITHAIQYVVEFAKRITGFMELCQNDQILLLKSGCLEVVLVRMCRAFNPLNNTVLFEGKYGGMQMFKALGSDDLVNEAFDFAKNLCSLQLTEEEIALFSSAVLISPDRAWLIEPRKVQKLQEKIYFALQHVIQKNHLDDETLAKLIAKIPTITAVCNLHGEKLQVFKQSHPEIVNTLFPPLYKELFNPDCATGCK
Chain of E-selectin (Homo sapiens) (P16581 whole entry, looked up): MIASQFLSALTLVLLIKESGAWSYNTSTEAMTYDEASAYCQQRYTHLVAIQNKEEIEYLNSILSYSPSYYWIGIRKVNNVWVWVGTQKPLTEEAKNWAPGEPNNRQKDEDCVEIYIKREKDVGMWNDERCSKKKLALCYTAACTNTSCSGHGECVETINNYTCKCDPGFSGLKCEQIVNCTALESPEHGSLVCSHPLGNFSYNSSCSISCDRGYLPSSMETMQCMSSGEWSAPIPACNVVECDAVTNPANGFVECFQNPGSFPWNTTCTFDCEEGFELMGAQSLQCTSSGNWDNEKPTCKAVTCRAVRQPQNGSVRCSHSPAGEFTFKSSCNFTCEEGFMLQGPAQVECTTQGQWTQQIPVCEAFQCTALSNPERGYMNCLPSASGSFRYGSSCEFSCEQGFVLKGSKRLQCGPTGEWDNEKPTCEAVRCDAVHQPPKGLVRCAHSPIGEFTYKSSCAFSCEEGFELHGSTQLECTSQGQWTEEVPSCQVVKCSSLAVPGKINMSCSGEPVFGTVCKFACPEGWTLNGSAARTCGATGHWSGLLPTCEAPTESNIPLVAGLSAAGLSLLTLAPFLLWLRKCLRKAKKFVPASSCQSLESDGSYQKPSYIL
Chain of human Vitamin D Receptor (VDR), VDR (gene 7421) (P11473 whole entry, looked up, the tested form may be a part): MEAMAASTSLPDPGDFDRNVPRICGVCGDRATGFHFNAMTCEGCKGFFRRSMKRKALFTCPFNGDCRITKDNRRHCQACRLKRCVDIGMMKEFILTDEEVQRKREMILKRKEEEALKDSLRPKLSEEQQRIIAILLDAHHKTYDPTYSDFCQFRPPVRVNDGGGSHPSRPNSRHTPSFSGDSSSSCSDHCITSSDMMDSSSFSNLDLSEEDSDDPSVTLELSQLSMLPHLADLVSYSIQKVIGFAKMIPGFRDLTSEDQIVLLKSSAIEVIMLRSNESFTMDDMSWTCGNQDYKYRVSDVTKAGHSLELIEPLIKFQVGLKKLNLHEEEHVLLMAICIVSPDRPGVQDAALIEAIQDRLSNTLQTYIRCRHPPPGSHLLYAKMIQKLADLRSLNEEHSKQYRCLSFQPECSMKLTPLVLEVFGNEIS
Chain of Retinoic acid receptor RXR-alpha (Homo sapiens) (P19793 whole entry, looked up, the tested form may be a part): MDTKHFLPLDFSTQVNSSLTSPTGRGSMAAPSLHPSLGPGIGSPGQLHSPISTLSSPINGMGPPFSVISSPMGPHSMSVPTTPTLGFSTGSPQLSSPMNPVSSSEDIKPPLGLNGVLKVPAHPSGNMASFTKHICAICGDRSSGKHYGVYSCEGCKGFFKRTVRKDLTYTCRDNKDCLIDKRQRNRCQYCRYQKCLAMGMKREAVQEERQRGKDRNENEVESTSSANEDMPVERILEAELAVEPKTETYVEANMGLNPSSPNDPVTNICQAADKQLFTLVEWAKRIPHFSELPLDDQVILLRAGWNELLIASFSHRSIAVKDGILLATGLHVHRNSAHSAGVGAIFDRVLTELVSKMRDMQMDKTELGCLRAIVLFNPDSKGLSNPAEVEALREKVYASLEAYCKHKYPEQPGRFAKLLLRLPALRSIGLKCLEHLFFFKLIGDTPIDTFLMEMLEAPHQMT
Chain of human Thyroid Receptor alpha (THRa1), THRA (gene 7067) (P10827 whole entry, looked up, the tested form may be a part): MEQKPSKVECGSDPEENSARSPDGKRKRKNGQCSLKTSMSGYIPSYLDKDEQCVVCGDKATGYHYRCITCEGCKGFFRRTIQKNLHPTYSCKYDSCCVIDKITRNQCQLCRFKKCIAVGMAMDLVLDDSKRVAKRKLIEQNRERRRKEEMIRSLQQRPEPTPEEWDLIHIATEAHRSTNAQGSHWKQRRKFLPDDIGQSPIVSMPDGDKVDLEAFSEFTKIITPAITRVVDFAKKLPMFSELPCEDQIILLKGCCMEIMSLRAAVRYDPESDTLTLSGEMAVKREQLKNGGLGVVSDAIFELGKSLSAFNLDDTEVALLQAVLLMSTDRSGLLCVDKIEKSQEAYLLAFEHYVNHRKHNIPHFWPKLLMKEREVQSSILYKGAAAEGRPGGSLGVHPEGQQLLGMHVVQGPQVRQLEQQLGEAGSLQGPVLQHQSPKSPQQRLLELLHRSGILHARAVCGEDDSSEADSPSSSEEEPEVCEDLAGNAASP
Chain of human Retinoid X Receptor beta (RXRb), RXRB (gene 6257) (P28702 whole entry, looked up): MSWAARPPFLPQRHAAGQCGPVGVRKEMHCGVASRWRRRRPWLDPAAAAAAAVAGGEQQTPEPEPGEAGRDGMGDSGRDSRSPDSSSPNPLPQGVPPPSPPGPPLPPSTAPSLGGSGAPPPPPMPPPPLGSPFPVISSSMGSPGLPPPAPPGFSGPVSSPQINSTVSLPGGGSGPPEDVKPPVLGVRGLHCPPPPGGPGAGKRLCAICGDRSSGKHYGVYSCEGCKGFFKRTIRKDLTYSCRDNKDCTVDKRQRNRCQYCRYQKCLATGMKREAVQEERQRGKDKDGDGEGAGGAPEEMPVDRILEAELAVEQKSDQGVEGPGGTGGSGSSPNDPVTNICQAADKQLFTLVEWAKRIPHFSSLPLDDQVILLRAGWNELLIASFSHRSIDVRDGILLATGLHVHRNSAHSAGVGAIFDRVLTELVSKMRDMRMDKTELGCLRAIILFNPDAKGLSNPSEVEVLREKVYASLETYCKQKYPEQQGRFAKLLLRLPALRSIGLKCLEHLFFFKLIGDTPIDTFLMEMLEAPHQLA

In the case of `CCOP(=S)(S)OCC`, the compound was called inactive in [1], in experiment [2], in experiment [3], in experiment [4], in experiment [5] and in experiment [6]. The result in [7], in [8], in [9], in experiment [10], in experiment [11] and in [12] was inactive. For the same compound, the outcome in [13] and in [14] was inactive.
In the case of `C/C(=N\NC(=O)Nc1cc(F)cc(F)c1)c1ncccc1C(=O)O`, the compound was classed as inactive in experiment [1], in experiment [15] and in experiment [16].
For the compound `CC(C)(C)c1ccc(O)cc1`, the call in experiment [1], in [15], in experiment [2], in experiment [3], in experiment [4] and in experiment [5] was inactive. The outcome in [6], in experiment [7], in [8], in experiment [9], in [10] and in experiment [12] was inactive. Besides, the result in [13] and in [14] was inactive.
As to `NNC(N)=S`, the outcome in experiment [1], in experiment [15] and in experiment [16] was inactive.
On to `O=C(O)C=CC(F)(C(F)(F)F)C(F)(F)F`, for which the call in experiment [1], in experiment [15], in experiment [2], in [3], in experiment [17] and in experiment [4] was inactive. For the same compound, the outcome in experiment [5], in [6], in experiment [7], in [16], in experiment [8] and in experiment [9] was inactive. Besides, the outcome in experiment [11], in [12], in experiment [13] and in [14] was inactive.
For the compound `CSC(C)(C)C=NO`, the result in experiment [1], in [15], in experiment [2], in experiment [3], in experiment [17] and in experiment [4] was inactive. Also, the outcome in experiment [5], in experiment [6], in experiment [7], in experiment [16], in experiment [8] and in experiment [9] was inactive. In addition, the outcome in [10], in experiment [11], in experiment [12], in experiment [13] and in experiment [14] was inactive.
Turning to `Nc1ccc(Sc2ccc(N)cc2)cc1`, the compound was classed as inactive in experiment [1], in experiment [15] and in [16].
`CCC(C)(C)c1ccc(O)cc1`: the call in experiment [1], in experiment [15], in [2], in experiment [3], in experiment [17] and in experiment [4] was inactive. Besides, the result in experiment [5], in experiment [6], in experiment [7], in [8], in experiment [9] and in experiment [10] was inactive. Further, the outcome in experiment [12], in [13] and in experiment [14] was inactive.
In the case of `N#Cc1ccc(O)cc1`, the result in experiment [1], in [15], in experiment [18] and in [16] was inactive.
For the compound `C=C(C)C(=O)OCC1CO1` (stereo not drawn), the call in experiment [1] was inactive.
As to `O=C(O)C(F)(F)C(F)(F)C(=O)O`, the outcome in experiment [1], in experiment [15], in experiment [18], in [2], in experiment [3] and in experiment [17] was inactive. The outcome in [4], in experiment [5], in [6], in experiment [7], in experiment [16] and in experiment [8] was inactive. In addition, the result in [9], in [12], in [13] and in experiment [14] was inactive.
On to `CCOP(=S)(NC(C)C)Oc1ccccc1C(=O)OC(C)C` (stereo not drawn), for which the compound was called inactive in [15], in experiment [3], in experiment [17], in experiment [4], in experiment [5] and in [6]. The outcome in experiment [7], in experiment [16], in [8], in experiment [9], in experiment [10] and in experiment [11] was inactive. Also, the outcome in [12], in experiment [13] and in experiment [14] was inactive. The AC50 in experiment [19] is 13.3 µM (active); in experiment [2], 20 µM (active).
